CYP2C19 inhib: human CYP2C19 inhibition. inhibition, % at 5 µM. 96,000 compounds, 21% hits. P33261. CYP2C19 Supersomes, luciferin-H EGE luminescence, 30 min;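 active = CYP2C19 inhibition above a set limit at 5 µM in the primary screen, cut at about 50% in these data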;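 also: plate controls were negative control wells for no effect and 2.5 mM tranylcypromine positive control for full effect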
MRP1 act: activators of MRP-1; viability increase, % at 10 µM; H69AR cells + doxorubicin, viability rescue, CellTiter-Glo; 140,000 compounds, 0.61% hits;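 active = viability gain under doxorubicin at or above a set limit, the compound median plus 3 SD, cut at about 4.7% in these data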;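 also: MRP-1 overexpressing cells given doxorubicin 25 µM after compound pretreatment; 18-22 h compound pretreatment then 72 h with doxorubicin before readout; 0% = doxorubicin-only wells and 100% = vehicle-treated cells without doxorubicin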
CYP2C9 inhib: inhibitors of human CYP2C9; 96,000 compounds, 20% hits; inhibition, % at 5 µM; CYP2C9 Supersomes, luciferin-H conversion, luminescence; P11712;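 active = blocking of liver enzyme CYP2C9 beyond about 50% at 5 µM, limit read from the data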
Target sequence (P11712 whole entry, looked up): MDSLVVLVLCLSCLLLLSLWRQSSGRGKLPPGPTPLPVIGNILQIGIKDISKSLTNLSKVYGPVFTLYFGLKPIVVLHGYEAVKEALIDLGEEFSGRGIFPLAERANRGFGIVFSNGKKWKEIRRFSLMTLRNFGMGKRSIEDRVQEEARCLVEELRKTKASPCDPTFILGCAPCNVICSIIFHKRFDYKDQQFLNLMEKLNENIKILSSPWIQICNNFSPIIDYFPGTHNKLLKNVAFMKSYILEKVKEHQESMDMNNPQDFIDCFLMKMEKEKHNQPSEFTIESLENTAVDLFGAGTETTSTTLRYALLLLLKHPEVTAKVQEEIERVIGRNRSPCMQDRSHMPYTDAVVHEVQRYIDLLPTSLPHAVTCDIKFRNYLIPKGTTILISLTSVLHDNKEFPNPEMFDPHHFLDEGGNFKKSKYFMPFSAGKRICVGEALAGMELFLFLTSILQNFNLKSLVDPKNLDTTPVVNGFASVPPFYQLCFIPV
CYP2C9 act: activators of human CYP2C9; AID 1024; 96,000 compounds, 1.4% hits; P11712; recombinant CYP2C9, luciferin-H conversion, luminescence; stronger effect = higher value; factor 1 = untreated enzyme, 0 = blocked; activation factor at 5 µM;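 active = activation factor of 2 or more for CYP2C9 at a 5 µM dose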;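 also: 0 = sulfaphenazole-blocked wells and 1 = vehicle-only wells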
CYP2C19 act: cytochrome P450 2C19 (human) activation; P33261; recombinant CYP2C19, luciferin-H EGE luminescence; stronger effect = higher value; 0 = fully inhibited enzyme, 1 = untreated enzyme; activation factor at 5 µM; 96,000 tested, under 10 active;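 active = activation factor of at least 2 at 5 µM in the primary screen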;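 also: 0 = wells with 2.5 mM tranylcypromine and 1 = vehicle-only wells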
MRP resist rev: compounds reversing MRP-mediated drug resistance. H69AR cells + 2 uM doxorubicin, CellTiter-Glo, 72 h. differential viability (reversal), % at 10 µM. 85,000 compounds, 0.04% hits. AID 602;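 active = viability drop by adding the cancer drug above about 55%, with treated viability meeting a 40% cutoff, limit read from the data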;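 also: viability without doxorubicin minus viability with 2 µM doxorubicin for each compound; larger differential means the compound sensitizes cells more to doxorubicin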
An asterisk follows results filed as active; nt = no result given. Shown are actives, neighbours in structure and some others; about 21% of the full set was active somewhere.

SMILES	CYP2C19 inhib	MRP1 act	CYP2C9 inhib	CYP2C9 act	CYP2C19 act	MRP resist rev
O=C(CSc1nnc(-c2ccco2)o1)NC1CC2CCC1C2 (stereo unspecified)	56.1*	0.2	18.1	0.8	0.4	6.4
CCCCN=Cc1sc2ccc(OCC)cc2c1O	94.1*	-1.6	-9.3	1.1	0.1	-1.6
Cc1cc(C)cc(-n2nnnc2SCC(=O)Nc2cccc(NC(=O)c3ccco3)c2)c1	36.2	0.0	34.4	0.7	0.6	-18.3
COc1ccc(N(C(=O)c2ccco2)S(=O)(=O)c2cccs2)cc1	34.9	-0.6	50.4*	0.5	0.7	-15.5
c1ccc(-c2cn3c4c(sc3n2)CCCC4)cc1	57.0*	-3.5	19.4	0.8	0.4	-33.6
CCOC(=O)C1CCN(C(c2cccnc2)c2c(NC(=O)c3ccco3)sc(C)c2C)CC1 (stereo unspecified)	59.7*	-0.9	81.7*	0.2	0.4	11.4
O=C(CCS(=O)(=O)c1cccc2nonc12)N1CCOCC1	3.6	-0.2	-9.1	1.1	1	23.1
CC(=O)c1ccc(N2CCN(C(=O)CCCn3c(=S)[nH]c4cc5c(cc4c3=O)OCO5)CC2)cc1	5.1	-0.9	47.9	0.5	0.9	3.6
Brc1ccc(CSc2nnc(-c3cnccn3)n2Cc2ccco2)cc1	21.9	-1.7	46.3	0.5	0.8	-19.7
COc1ccc(/C=C/C(=O)C2C(=O)C=C(C)OC2=O)cc1O (stereo unspecified)	nt	-6.2	nt	nt	nt	nt
COc1ccc(-c2nnc3sc(CCN4C(=O)c5ccccc5C4=O)nn23)cc1	22.3	-4.1	31.8	0.7	0.8	16.1
Cc1ccccc1OCC(=O)N1N=C(c2cccnc2)CC1(O)C(F)(F)F (stereo unspecified)	nt	1.0	nt	nt	nt	nt
COc1ccc(NC(C)c2cc(Cl)ccc2O)cc1 (stereo unspecified)	58.4*	-1.5	49.4	0.5	0.4	4.6
O=C(CC(=O)N/N=C\c1c(Cl)cccc1Cl)NCc1ccccc1	86.2*	1.6	40.8	0.6	0.1	nt
C1CCC(OCCN2CCN(CCOC3CCCCC3)CC2)CC1	-21.4	-1.4	-25.5	1.3	1.2	7.4
O=C(Nc1ccc(F)cc1)N1CCN(C/C=C/c2ccccc2)CC1	42.0	0.3	50.6*	0.5	0.6	14.1
CC(C)CCNC(=O)NC(=O)CSc1nnc(COc2ccccc2Cl)o1	49.6	0.5	53.2*	0.5	0.5	6.5
COc1ccc(OCC(=O)Nc2ccc(S(=O)(=O)N3CCCCCC3)cc2)cc1	30.3	-0.7	86.4*	0.1	0.7	7.6
Cc1ccsc1C(=O)Nc1ccc(C(=O)O)cc1	92.1*	-0.1	57.4*	0.4	0.1	-13.0
COc1cccc2cc(C(=O)N3C(C)CCCC3C)c(=O)oc12 (stereo unspecified)	nt	-0.7	nt	nt	nt	11.7
O=C(c1cccc(F)c1)N1CCCN(C(=O)c2cccc(F)c2)CC1	nt	0.1	nt	nt	nt	nt
CCOC(=O)c1[nH]c(CSc2nnc(-c3ccc(OC)cc3)o2)c(C(=O)OCC)c1C	73.4*	0.8	84.9*	0.2	0.3	5.0
CCOC(=O)c1cccnc1SCC(=O)NC(C)CC (stereo unspecified)	nt	-1.3	nt	nt	nt	8.4
CC(/C=N/NC(=O)Cn1cnc2c1c(=O)n(C)c(=O)n2C)=C\c1ccccc1	nt	-2.2	nt	nt	nt	nt
CCOC(=O)Cc1csc(NC(=O)CCN2C(=O)c3ccccc3C2=O)n1	69.0*	-1.1	76.0*	0.2	0.3	3.5
SMILES	CYP2C19 inhib	MRP1 act	CYP2C9 inhib	CYP2C9 act	CYP2C19 act	MRP resist rev
Cc1ccc(-c2csc3nc(C)n(-n4c(C)ccc4C)c(=O)c23)o1	79.1*	-0.1	22.4	0.8	0.2	3.0
O=C(Cn1c(=O)oc2cc(S(=O)(=O)N3CCCCC3)ccc21)N1CCc2ccccc2C1	-2.9	-0.9	12.3	0.9	1	2.7
COc1ccc(NC(=O)N2CCCc3ccccc32)cc1	68.7*	-0.2	30.3	0.7	0.3	2.8
CC(C)NC(=O)NC(=O)CSc1nnc(COc2ccccc2Cl)o1	14.1	-0.3	28.3	0.7	0.9	nt
Cc1ccc(-n2[nH]c(C)c(/C=C3/C=Nc4ccccc43)c2=O)cc1C	nt	-2.2	nt	nt	nt	-21.6
COc1ccc(Nc2nnc(SCc3cc([N+](=O)[O-])cc4c3OCOC4)s2)cc1	37.3	-1.1	93.5*	0.1	0.6	nt
Cc1cc(C)c(NC(=O)COC(=O)/C=C/c2cccs2)c(C)c1	nt	-2.3	nt	nt	nt	nt
O=C(Cn1cccc1C(=O)c1ccccc1)NCc1ccc2c(c1)OCO2	54.7*	-2.0	33.9	0.7	0.5	0.3
CC(C)C(=O)Nc1cccc(NC(=S)NC(=O)c2ccccc2Cl)c1	26.5	-2.5	-7.4	1.1	0.7	nt
C(=C\c1ccccc1)/CN1CCN(c2ncnc3c2oc2ccccc23)CC1	12.8	-0.9	39.6	0.6	0.9	-2.2
O=C(CN1C(=O)CSc2ccccc21)N1CCc2ccccc21	82.1*	-1.5	40.1	0.6	0.2	-3.4
CCc1cc2c(=O)nc3n(c2s1)Cc1ccccc1/C3=C(/O)c1cccc([N+](=O)[O-])c1	-13.2	-0.8	51.6*	0.5	1.1	nt
CCOC(=O)C1=C(C)NC(C)=C(C(=O)OCC)C1c1ccc(O)cc1	97.8*	-2.7	97.9*	0	0	7.6
Cc1ccc(CNC(=O)Cc2csc(Nc3nc(=S)[nH]c4ccccc34)n2)cc1	64.9*	-4.1	82.2*	0.2	0.4	nt
COc1ccc(CN(C)C2c3ccccc3-c3ccccc32)cc1	nt	-3.6	nt	nt	nt	nt
CC(=O)C1C(c2ccccc2OC(F)F)NC(=O)NC1(O)C(F)(F)F (stereo unspecified)	0.9	-2.1	14.3	0.9	1	0.1
O=C(COc1ccccc1F)Nc1nnc(-c2ccncc2)s1	93.3*	1.1	95.3*	0	0.1	-5.4
CC1(C)Cc2c(C#N)c(N3CCN(C(=O)c4ccccc4)CC3)nc(-c3ccco3)c2CS1	nt	-4.6	nt	nt	nt	nt
O=C(C(Cl)Cl)N1c2ccccc2OCC1c1ccccc1 (stereo unspecified)	77.8*	-2.4	75.1*	0.2	0.2	nt
Cc1nn(CC(=O)Nc2ccc(Cl)cn2)c(C)c1[N+](=O)[O-]	47.8	0.7	-6.2	1.1	0.5	nt
CCN(CC)S(=O)(=O)c1cccc(NC(=O)COC(=O)c2cc(C)oc2C)c1	64.1*	0.5	96.5*	0	0.4	nt
CC(Sc1ccc(Cl)cc1)C(=O)Nc1ccc(S(=O)(=O)N2CCOCC2)cc1 (stereo unspecified)	49.8	-2.5	62.1*	0.4	0.5	-15.7
COC(=O)c1cc(C(=O)OC)cc(N2C(=O)CN=C2Nc2nc(C)cc(C)n2)c1	1.0	-1.6	-1.3	1	1	7.8
CCOc1ccc(C(=O)NCC(=O)OCc2ccc(F)cc2Cl)cc1	nt	2.5	nt	nt	nt	nt
O=C(Nc1ccccc1)Nc1ccccc1C(=O)NCc1ccccc1	17.8	0.1	50.5*	0.5	0.8	9.1
CC(=O)N1CCN(C(=S)NC(=O)c2ccc(S(=O)(=O)N3CCOCC3)cc2)CC1	nt	0.0	nt	nt	nt	nt
COc1cc(C2C(C(C)=O)=C(O)C(=O)N2CCc2ccc(OC)c(OC)c2)ccc1O (stereo unspecified)	-9.8	-0.3	-9.1	1.1	1.1	-8.2
CCOC(=O)C1=C(C)N(C)C(=O)NC1c1cc2c(cc1Br)OCO2 (stereo unspecified)	62.0*	0.2	37.6	0.6	0.4	-7.0
